Hit rate of the full screen: of about 330,000 compounds, about 5,800 (1.8%) were called active. Rule as the data show it: active = inhibition mostly above about 38% (no sharp cut-off); inactive = mostly below about 40%. The entries come from a sample that favours actives as a whole.

For the assay, the target named is Orexin/Hypocretin receptor type 1 (Homo sapiens) (UniProt O43613). The assay can be described thus: blocks the human orexin 1 receptor (AID 485270).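 Also: 0% = agonist challenge alone and 100% = reference antagonist.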 The conditions noted are these: OX1R-expressing cells, FRET antagonist read-out; at 6.6 µM; active compounds read high.
Orexin/Hypocretin receptor type 1 (Homo sapiens), sequence (O43613 whole entry, looked up): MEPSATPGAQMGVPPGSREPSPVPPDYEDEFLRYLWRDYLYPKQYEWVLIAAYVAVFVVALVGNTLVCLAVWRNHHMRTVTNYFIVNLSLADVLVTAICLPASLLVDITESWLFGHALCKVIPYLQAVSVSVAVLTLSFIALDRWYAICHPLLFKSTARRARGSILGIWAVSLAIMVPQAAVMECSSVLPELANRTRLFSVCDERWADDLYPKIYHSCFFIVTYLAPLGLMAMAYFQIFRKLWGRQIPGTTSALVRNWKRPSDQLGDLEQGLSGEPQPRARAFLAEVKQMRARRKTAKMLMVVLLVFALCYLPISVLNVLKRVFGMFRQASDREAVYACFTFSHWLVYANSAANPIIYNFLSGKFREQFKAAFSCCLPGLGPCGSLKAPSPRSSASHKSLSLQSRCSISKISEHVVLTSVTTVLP
In general, inhibition refers to the change of the read-out against control, counted positive when it falls. `O=C(N/N=C/c1cc(Br)c(O)c([N+](=O)[O-])c1)C(O)(c1ccccc1)c1ccccc1`: the inhibition is 28.3% (inactive).
The figure for `COc1cc(/C=C/C(=O)Nc2ccc(OC)c(S(=O)(=O)N3CCOCC3)c2)ccc1OCC#N` is 6.14% (inactive); for `CC[C@@]1(C(=O)OC)N[C@H](CN(C)C(C)=O)[C@@H]2C(=O)N(C)C(=O)[C@@H]21` it is 1.97% (inactive); for `Cc1ccc(-n2nc3ccc(NC(=O)/C=C/c4ccco4)cc3n2)cc1C` it is 21.4% (inactive).
The figure for `CCn1nc(C(=O)NNS(=O)(=O)c2cc(/C=C/C(=O)O)cc(OC)c2OC)c2ccccc2c1=O` is 3.49% (inactive).
Next, `COc1ccc(-c2c(C#Cc3ccsc3)c3cc(-c4ccc(CN5CCOCC5)cc4)ccc3n2C)cc1`: 8.67% (inactive); `Cc1ccc(NC(=O)c2cc3ccccc3o2)cc1`: 4.2% (inactive); `COc1cc(NC(=O)c2ccccc2NS(=O)(=O)c2ccc(Cl)s2)cc(OC)c1`: 72.7% (active).
For the molecule `COc1ccc(C(=O)NCCc2ccc(S(N)(=O)=O)cc2)cc1OC`, the inhibition is 17.6% (inactive).
For `COCCN(Cc1nc(-c2ccc(C(F)(F)F)cc2)no1)C(C)C`, the inhibition is -2.95% (inactive).
The figure for `O=C(CSc1nnc(-c2c[nH]c3ccccc23)o1)c1ccccc1` is 29.7% (inactive); for `O=C(OCC(=O)N1CCCCCC1)c1ccc(Br)c(S(=O)(=O)N2CCOCC2)c1` it is 7.11% (inactive); for `CS(=O)(=O)c1ccc(C(=O)NNC(=O)c2cccs2)cc1` it is 1.62% (inactive).
On to `CCOC(=O)C1=CN(Cc2ccc(Br)cc2)S(=O)(=O)NC1C` (centres undefined), for which the inhibition was 8.5% (inactive).
With `COc1ccc(NS(=O)(=O)c2cccc3nsnc23)cc1Cl`, the inhibition is 12.4% (inactive).
`COc1ccccc1-c1nnc(-c2ccc(F)cc2)o1`: the inhibition was 4.73% (inactive).
The figure for `O=C1c2cccc3cccc(c23)C(=O)N1c1cccc(O)c1` is 26.1% (inactive).
As for `CCN(C(=O)CSc1cccc[n+]1[O-])c1ccccc1`, the inhibition was 0.91% (inactive).
Next, `O=C(CNC(=O)c1ccco1)NNC(=O)c1ccc(Br)cc1`: 1.51% (inactive); `O=C(C1CCC1)N1CCN(S(=O)(=O)c2ccc([N+](=O)[O-])cc2)CC1`: 43.9% (active).
As for `COc1ccc(CNC(=O)c2c(C)cc(=O)oc2C)cc1OC`, the inhibition is 8.87% (inactive).
The figure for `Cc1ccc(C)c(-c2nnc(NC(=O)CS(=O)(=O)c3ccccc3)o2)c1` is 12.7% (inactive); for `Cc1ccc(/C=C/C(=O)Nc2ccc([N+](=O)[O-])c(NC(=O)/C=C/c3ccc(C)o3)c2)o1` it is 13.2% (inactive); for `O=C(NCC1CC1)c1onc(CSc2ccccc2)c1C(=O)NCC1CC1` it is 28.4% (inactive).
For `Cc1ccc(C(=O)Nc2ccn(C)n2)cc1`, the inhibition was -1.37% (inactive).
Next, `O=C(NC(Nc1nc2ccc([N+](=O)[O-])cc2s1)(C(F)(F)F)C(F)(F)F)c1ccccc1`: 89.4% (active); `O=C1N[C@H](Cc2c[nH]c3ccccc23)COC(=O)[C@H](Cc2ccc(F)cc2)C/C=C\C[C@H]1CC(=O)N(CCO)Cc1ccccc1`: -2.83% (inactive); `COc1ccc(CNC(=O)c2cc3c(=O)n4ccccc4nc3n(CC3CCCO3)c2=N)cc1` (centres undefined): 54.9% (active).
Next, `COc1ccc(N(C)C(=O)C2CCN(S(=O)(=O)c3cccc4nsnc34)CC2)cc1`: 14.4% (inactive).
Turning to `CCOC(=O)C1=CN(Cc2ccc(Br)cc2)S(=O)(=O)N(C)C1C` (centres undefined), the inhibition was 6.18% (inactive).
Regarding `O=C(COC(=O)c1ccco1)Nc1ccc(Cl)cn1`, the inhibition was 1.22% (inactive).
Next, `CC(C)(C)NC(=O)Cn1cnc2cc([N+](=O)[O-])ccc2c1=O`: 132% (active).
The figure for `COc1ccc(CNc2nc(NCc3ccc(OC)cc3)c3ncn(C4CCCC4)c3n2)cc1` is 15.3% (inactive); for `COC(=O)c1ccc(/C=C/c2c(-c3ccc(OC)cc3)sc3ccccc23)cc1` it is 5.48% (inactive); for `Cc1ccc2c(c1)C1C[N+](C)(CC(=O)c3ccccc3)CCC1N2C(=O)c1ccccc1Cl` (centres undefined) it is 7.24% (inactive).
Regarding `Nc1ccc2nc3c(=O)[nH]c(=S)[nH]c3nc2c1`, the inhibition was 93.8% (active).
Consider `COc1ccc(-c2noc(CCCC(=O)NC3CCCC3)n2)cc1OC`, for which the inhibition was 14.1% (inactive).
Next, `CC1CCCCC1NC(=O)CCS(=O)(=O)c1cccc2nonc12` (centres undefined): 57.3% (active); `O=C(OCCN1C(=O)c2ccccc2C1=O)[C@@H]1CC(O)CN1S(=O)(=O)c1ccccc1[N+](=O)[O-]` (some centres undefined): 7.02% (inactive); `COC(=O)c1ccc(CNC(=O)c2ccc(S(=O)(=O)N3CCCCCC3)cc2)cc1`: 13.9% (inactive).
The figure for `Cc1cc(C)c(C#N)c(SCc2[nH]nc3c2C(c2ccccc2)C(C#N)=C(N)O3)n1` (centres undefined) is 60.2% (active).
The figure for `CCN1C[C@@H]2[C@@H]3C(=O)N(Cc4ccccc4)C(=O)[C@@H]3[C@](Cc3ccccc3)(C(=O)OC)N2C1=NC1CCCCC1` is 5.88% (inactive); for `CCCCOC(=O)CCCc1ccc([N+](=O)[O-])cc1[N+](=O)[O-]` it is 18.3% (inactive).
Regarding `CCCOc1ccc(Cc2c(Cl)nc(SC)nc2NC)cc1`, the inhibition is 48.2% (active).
The figure for `CCn1c(O)c(N=NC(=O)c2cccc(S(=O)(=O)N3CCCCC3)c2)c2ccccc21` is 11% (inactive).
Next, `O=C1CCC/C=C\C[C@@H](CC(=O)N(CCO)Cc2ccccc2)C(=O)NCCO1`: 3.3% (inactive).
Next, `Cc1noc(C)c1NC(=O)Nc1cccc2c1O[C@H](CN(C)C(=O)Nc1ccccc1)[C@@H](C)CN([C@H](C)CO)C2=O`: 6.95% (inactive).
On to `CN(C)C(=O)CCc1ccc2c3c([nH]c2c1)[C@]1(C)[C@@H](C(=O)N2CCCCC2)C[C@H](CC(=O)NCCC2=CCCCC2)C(=O)N1CC3`, for which the inhibition is 10.5% (inactive).
As to `CCSc1nsc(NC(=O)Nc2cccc(C(C)=O)c2)n1`, the inhibition was 84.2% (active).
Next, `O=C(NCCc1ccc(F)cc1)c1ccc2nccnc2c1`: 9.11% (inactive); `Fc1ccc(-n2c(Cc3ccccc3)nnc2SCc2nc(-c3ccc(Cl)cc3)no2)cc1`: 35% (active).
For `Cc1nnc2n1N=C(c1ccccc1)CS2`, the inhibition was -1.51% (inactive).
Next, `CCOC(=O)CSC1=N/C(=C/c2ccc(-n3cncn3)cc2)C(=O)N1C(C)=O`: 64.5% (active); `c1ccc(-c2nnc(SCc3nc4ccccc4[nH]3)o2)cc1`: 16.7% (inactive).
The figure for `CC(=O)c1ccc2c(c1)OCCOCCOc1ccc(C(C)=O)cc1OCCOCCO2` is 0.66% (inactive); for `COc1cccc(-c2sc3ccc(OC)cc3c2-c2ccc(OCCN3CCCCC3)cc2)c1` it is 3.65% (inactive).
For `O=C1C(=O)N(CCN2CCOCC2)C(c2ccccn2)/C1=C(/O)c1ccc(Cl)cc1` (centres undefined), the inhibition was 55.2% (active).
Next, `CC1CCCCC1NCC(=O)Nc1ccccc1C(=O)Nc1ccccc1` (centres undefined): 7.92% (inactive); `O=C(CC(O)(C(F)(F)F)C(F)(F)F)Nc1ccc(Cl)c(Cl)c1`: 68.7% (active).

The record behind these values is PubChem BioAssay AID485270 (The Scripps Research Institute Molecular Screening Center, 2010).
